Measured values published in PubChem BioAssay (Tox21).
Inconclusive results are not listed. Active and inactive are the calls of the source. Unless noted, the call rests on the fitted dose curve.

Columns and labels:
[1] = Nuclear factor erythroid 2-related factor 2/antioxidant responsive element (Nrf2/ARE) small molecule agonists: qHTS cell viability counter screen in human keratinocytes (AID 1919968; active means well fitted curve in the direction sought with a large enough effect in the repeat runs; an effect the other way counts as inactive or inconclusive; further: nearly all actives have a fitted effect of over 55% in size)
How it was run: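 Cells of the KeratinoSens line were plated at 1,500 per well and left for 5 h before compound transfer from DMSO stocks. After a 23 h incubation (37 C, 5% CO2), CellTiter-Fluor was added. Signal was taken as fluorescence intensity 1 h later.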

[2] = Nuclear factor erythroid 2-related factor 2/antioxidant responsive element (Nrf2/ARE) small molecule agonists: luciferase reporter gene qHTS assay in human keratinocytes (AID 1919969); further: nearly all actives have a fitted effect of over 35% in size
[3] = biological target: Gonadotropin-releasing hormone receptor (Homo sapiens) (UniProt P30968); experiment: Human gonadotropin-releasing hormone receptor (GnRHR) small molecule agonists, calcium flux assay in GnRHR-HEK293 cells (AID 1920063); further: nearly all actives have a fitted effect of over 35% in size
How it was run: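 Compounds dissolved in DMSO are pin-transferred onto dye-loaded GnRHR-HEK293 cells, which were seeded 18 h before at 37 C/5% CO2. Calcium signal is read as fluorescence intensity at 1 s intervals for 3 min.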

[4] = biological target: KiSS-1 receptor (Homo sapiens) (UniProt Q969F8); experiment: Human kisspeptin (KISS1R) small molecule agonists, calcium flux assay in KISS1R-HEK293 cells (AID 1920064; active means well fitted curve in the direction sought with a large enough effect in the repeat runs; an effect the other way counts as inactive or inconclusive)
How it was run: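 Cell line: HEK293, stable human KISS1R. Dye loading 1 h at 37 C after 18 h culture. Read: kinetic fluorescence, 480/540 nm, 3 min at 1 s intervals.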

[5] = p53 small molecule agonists, cell-based qHTS assay with human liver microsomes (AID 1963577);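 further: p53 response element beta-lactamase reporter cells with liver microsomes plus NADPH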
How it was run: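 Steps: plate p53RE-bla cells, incubate 5 h at 37 C; add compound in DMSO; add microsomes (0.5 mg/mL final) and NADPH (0.5 mg/mL final); incubate 16 h at 37 C; add LiveBLAzer, 2 h RT; read fluorescence.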

[6] = p53 small molecule agonists, cell-based qHTS assay with rat liver microsomes (AID 1963578)
How it was run: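 Metabolic activation is supplied by rat liver microsomes with NADPH (each 0.5 mg/mL final). p53RE-bla cells incubate with compound 16 h at 37 C; reporter activity is measured by LiveBLAzer fluorescence.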

[7] = p53 small molecule agonists, cell-based qHTS assay with human liver microsomes: qHTS cell viability counter screen (AID 1963579); further: nearly all actives have a fitted effect of over 45% in size
How it was run: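 After the 460/530 nm beta-lactamase read, CellTiter-Glo was added to the same wells and luminescence measured after 30 min at room temperature, giving viability of p53RE-bla cells treated 16 h with compounds plus microsomes and NADPH.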

[8] = p53 small molecule agonists, cell-based qHTS assay with rat liver microsomes: qHTS cell viability counter screen (AID 1963580); further: nearly all actives have a fitted effect of over 45% in size
How it was run: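 Luminescent ATP readout (CellTiter-Glo, 30 min at room temperature) reports viability of p53RE-bla HCT-116 cells after 16 h at 37 C with test compounds under metabolic activation by rat liver microsomes and NADPH at 0.5 mg/mL final each.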

[9] = p53 small molecule agonists, cell-based qHTS assay: qHTS cell viability counter screen (AID 1963581); further: nearly all actives have a fitted effect of over 45% in size
How it was run: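 ATP content measured by luminescence in HCT-116 p53RE-bla cells treated 16 h at 37 C, same wells as the reporter screen.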

[10] = p53 small molecule agonists, cell-based qHTS assay (AID 1963582; active means well fitted activation curve with a large enough effect in the signal ratio in the repeat runs, not every such curve was filed as active; the % refers to the signal ratio)
How it was run: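 16 h compound exposure (37 C) of p53 response element–bla cells, preceded by 5 h recovery at 37 C/5% CO2; read-out via LiveBLAzer B/G FRET substrate, 2 h RT, fluorescence intensity.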

[11] = biological target: 5-hydroxytryptamine receptor 2A (Homo sapiens) (UniProt P28223); experiment: 5-hydroxytryptamine receptor 2A (HTR2A) small molecule antagonists, cell-based qHTS assay (AID 1963586); further: nearly all actives have a fitted effect of over 45% in size
How it was run: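 CHO cells stably expressing human HTR2A were plated for 18 h at 37 C, then loaded with calcium dye for 1 h. Compounds were preincubated 5 min at room temperature before DOI (4 nM solution) was added. Kinetic fluorescence was read for 3 min.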

[12] = biological target: Muscarinic acetylcholine receptor M1 (Homo sapiens) (UniProt P11229); experiment: Cholinergic receptor muscarinic 1 (CHRM1) small molecule antagonists, cell-based qHTS assay (AID 1963588); further: nearly all actives have a fitted effect of over 40% in size
How it was run: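 Compounds were tested at 15 concentrations in three independent runs. Dye-loaded CHRM1-CHO cells were exposed 5 min at room temperature before stimulation by acetylcholine added at 50nM. Intracellular calcium was read kinetically on FDSS for 3 min.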

[13] = biological target: Muscarinic acetylcholine receptor M1 (Homo sapiens) (UniProt P11229); experiment: Cholinergic receptor muscarinic 1 (CHRM1) small molecule agonists, cell-based qHTS assay (AID 1963589); further: nearly all actives have a fitted effect of over 35% in size
How it was run: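 Homogeneous fluorescence calcium flux, agonist mode. Human M1-expressing CHO cells; compound dosed at 15 concentrations, three independent runs; signal sampled every 1 sec.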

[14] = cAMP Responsive Elements (CRE) small molecule antagonists, cell-based qHTS assay (AID 1963591; active means well fitted inhibition curve with a large enough effect in the signal ratio in the repeat runs, not every such curve was filed as active; the % refers to the signal ratio)
How it was run: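 First, CRE-bla HEK293T cells settled 18 h at 37 C. Next, compound and 0.25 uM final NKH477 were applied for 3 h. Last, LiveBLAzer B/G substrate was loaded for 2 h at room temperature.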

[15] = biological target: Beta-2 adrenergic receptor (Homo sapiens) (UniProt P07550); experiment: Adrenergic beta2 receptor (ADRB2) small molecule antagonists, cell-based qHTS assay (AID 1963592); further: series mostly up to about 92 µM; nearly all actives have a fitted effect of over 50% in size
How it was run: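 Assay format: CHO-ADRB2 cells, 18-20hr seeding at 37C/5% CO2, then compound plus 1nM isoproterenol agonist mix for 0.5hr RT. Homogeneous time-resolved fluorescence cAMP detection after 1hr, expressed as 665/615 nm ratio.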

[16] = biological target: D(2) dopamine receptor (Homo sapiens) (UniProt P14416); experiment: Dopamine D2 receptor (DRD2) small molecule agonists, cell-based qHTS assay (AID 1963594); further: nearly all actives have a fitted effect of over 35% in size
How it was run: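 HEK293 cells stably expressing DRD2 were cultured 24 h at 37 C, then given Ro20-1724 (0.1 mM final) and compounds for 10 min at room temperature. NKH477 (200nM) was then added for 30 min. cAMP was read by HTRF.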

[17] = biological target: D(2) dopamine receptor (Homo sapiens) (UniProt P14416); experiment: Dopamine D2 receptor (DRD2) small molecule antagonists, cell-based qHTS assay (AID 1963595; active means well fitted inhibition curve with a large enough effect in the signal ratio in the repeat runs, with a control signal flat; the % refers to the signal ratio)
How it was run: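 DRD2-HEK293; 0.1 mM Ro20-1724; cpd 10 min RT; NKH477 200 nM + quinpirole 12 nM, 30 min RT; HTRF cAMP (cAMP-d2/anti-cAMP cryptate), 665/620 nm ratio after 1 h.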

[18] = cAMP Responsive Elements (CRE) small molecule agonists, cell-based qHTS assay (AID 1963590)
How it was run: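 HEK 293T cells stably bearing CRE-bla were plated at 2,000 cells per well and rested 18 h. Compounds, positive controls or DMSO were added for 3 h at 37 C. LiveBLAzer B/G substrate was then loaded for 2 h at room temperature.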

[19] = biological target: 5-hydroxytryptamine receptor 2A (Homo sapiens) (UniProt P28223); experiment: 5-hydroxytryptamine receptor 2A (HTR2A) small molecule agonists, cell-based qHTS assay (AID 1963587); further: nearly all actives have a fitted effect of over 30% in size
How it was run: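 HTR2A-CHO cells, plated 18 h at 37 C/5% CO2, dye-loaded 1 h at 37 C; compounds in DMSO added by pin tool (agonist mode). Intracellular calcium flux read as kinetic fluorescence on FDSS over 2 min at 1 s intervals.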
On the % scale 0 is the no-effect control and ±100 the full control effect.

D(2) dopamine receptor (Homo sapiens), sequence (P14416 whole entry, looked up): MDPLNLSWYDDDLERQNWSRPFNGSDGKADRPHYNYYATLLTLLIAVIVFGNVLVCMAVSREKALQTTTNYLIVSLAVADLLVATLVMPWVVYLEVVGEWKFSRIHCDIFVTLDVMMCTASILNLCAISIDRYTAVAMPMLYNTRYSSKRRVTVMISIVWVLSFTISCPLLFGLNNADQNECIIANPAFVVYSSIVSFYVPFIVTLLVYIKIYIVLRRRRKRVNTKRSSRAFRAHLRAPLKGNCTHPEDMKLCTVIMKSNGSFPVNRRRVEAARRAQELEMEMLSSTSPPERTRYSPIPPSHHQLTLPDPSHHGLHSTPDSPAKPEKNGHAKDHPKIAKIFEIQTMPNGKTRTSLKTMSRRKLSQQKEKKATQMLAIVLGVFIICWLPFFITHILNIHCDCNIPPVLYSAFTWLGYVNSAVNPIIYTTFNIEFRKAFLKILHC
Gonadotropin-releasing hormone receptor (Homo sapiens), sequence (P30968 whole entry, looked up): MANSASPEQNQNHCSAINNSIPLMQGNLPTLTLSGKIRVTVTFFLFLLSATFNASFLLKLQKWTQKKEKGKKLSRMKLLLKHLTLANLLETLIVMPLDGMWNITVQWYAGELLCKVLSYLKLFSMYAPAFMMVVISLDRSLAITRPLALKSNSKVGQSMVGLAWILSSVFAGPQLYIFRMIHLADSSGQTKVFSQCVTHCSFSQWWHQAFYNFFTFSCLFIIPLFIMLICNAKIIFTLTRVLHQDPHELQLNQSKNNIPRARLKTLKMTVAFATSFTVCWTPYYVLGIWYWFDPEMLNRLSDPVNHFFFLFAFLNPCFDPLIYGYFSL
Beta-2 adrenergic receptor (Homo sapiens), sequence (P07550 whole entry, looked up): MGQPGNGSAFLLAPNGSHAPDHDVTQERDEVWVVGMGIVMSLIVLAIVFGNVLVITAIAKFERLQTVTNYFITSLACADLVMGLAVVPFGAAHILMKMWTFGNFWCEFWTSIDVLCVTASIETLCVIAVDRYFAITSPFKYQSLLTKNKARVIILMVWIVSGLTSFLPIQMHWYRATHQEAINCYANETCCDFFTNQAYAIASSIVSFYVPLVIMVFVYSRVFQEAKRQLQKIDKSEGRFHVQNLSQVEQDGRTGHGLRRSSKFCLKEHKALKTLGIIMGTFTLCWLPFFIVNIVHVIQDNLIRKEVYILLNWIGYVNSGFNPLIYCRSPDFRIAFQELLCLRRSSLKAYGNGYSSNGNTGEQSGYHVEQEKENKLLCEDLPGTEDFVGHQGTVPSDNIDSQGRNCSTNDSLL
5-hydroxytryptamine receptor 2A (Homo sapiens), sequence (P28223 whole entry, looked up): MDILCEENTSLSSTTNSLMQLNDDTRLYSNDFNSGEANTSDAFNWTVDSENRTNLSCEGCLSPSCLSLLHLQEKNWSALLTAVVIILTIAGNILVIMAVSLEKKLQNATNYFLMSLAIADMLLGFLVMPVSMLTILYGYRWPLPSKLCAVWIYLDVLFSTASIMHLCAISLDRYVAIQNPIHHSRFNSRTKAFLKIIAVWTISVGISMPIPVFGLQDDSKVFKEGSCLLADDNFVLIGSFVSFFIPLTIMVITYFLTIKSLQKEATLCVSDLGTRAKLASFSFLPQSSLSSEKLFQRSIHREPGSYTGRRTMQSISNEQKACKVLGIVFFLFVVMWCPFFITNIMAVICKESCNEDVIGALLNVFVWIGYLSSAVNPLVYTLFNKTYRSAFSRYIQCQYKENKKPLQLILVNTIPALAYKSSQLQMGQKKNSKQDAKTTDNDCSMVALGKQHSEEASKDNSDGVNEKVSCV
Muscarinic acetylcholine receptor M1 (Homo sapiens), sequence (P11229 whole entry, looked up): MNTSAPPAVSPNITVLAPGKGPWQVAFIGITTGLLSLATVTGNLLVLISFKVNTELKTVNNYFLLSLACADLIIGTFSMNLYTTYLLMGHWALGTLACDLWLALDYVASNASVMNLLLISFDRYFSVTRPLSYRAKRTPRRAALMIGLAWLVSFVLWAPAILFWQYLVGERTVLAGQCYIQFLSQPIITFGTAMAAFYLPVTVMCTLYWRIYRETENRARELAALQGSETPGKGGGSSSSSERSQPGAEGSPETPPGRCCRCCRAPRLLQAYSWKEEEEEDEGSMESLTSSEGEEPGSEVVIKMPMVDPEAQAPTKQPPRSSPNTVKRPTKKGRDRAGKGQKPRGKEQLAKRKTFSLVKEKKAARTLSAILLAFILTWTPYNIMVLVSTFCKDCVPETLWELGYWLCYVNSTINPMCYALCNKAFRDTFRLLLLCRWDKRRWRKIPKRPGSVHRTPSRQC
KiSS-1 receptor (Homo sapiens), sequence (Q969F8 whole entry, looked up): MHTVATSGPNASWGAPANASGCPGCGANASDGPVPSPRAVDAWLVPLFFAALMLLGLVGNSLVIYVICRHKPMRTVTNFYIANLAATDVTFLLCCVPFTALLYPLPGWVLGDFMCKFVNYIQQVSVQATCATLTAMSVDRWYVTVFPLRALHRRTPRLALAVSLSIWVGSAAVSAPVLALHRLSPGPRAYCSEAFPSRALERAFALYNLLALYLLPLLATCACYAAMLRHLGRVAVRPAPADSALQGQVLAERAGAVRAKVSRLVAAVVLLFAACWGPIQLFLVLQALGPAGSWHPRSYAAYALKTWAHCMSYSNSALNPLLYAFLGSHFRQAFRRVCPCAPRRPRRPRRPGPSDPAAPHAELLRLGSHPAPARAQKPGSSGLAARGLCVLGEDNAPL

Cc1cccn2c(=O)c(-c3nnn[nH]3)cnc12
inactive: activity change, negative = cytotoxicity [1] 0.925% [at 19 µM] | activity, positive = activation [2] -2.87% [at 19 µM] | activity change [3] -0.454% [at 11.8 µM, stronger effect = higher value] | activation [4] 0.024% [at 15.8 µM] | activation [5] 6.61% [at 13.5 µM] | activation [6] 0.054% [at 13.6 µM] | activity change, negative = cytotoxicity [7] -18.5% [at 13.5 µM] | activity change, negative = cytotoxicity [8] -1.1% [at 13.5 µM] | activity change, negative = cytotoxicity [9] -1.22% [at 13.5 µM] | activation [10] 1.33% [at 13.5 µM] | activity, negative = inhibition [11] 5.08% [at 12.7 µM] | activity, negative = inhibition [12] -2.73% [at 12.6 µM] | activation [13] -0.574% [at 15.8 µM] | activity change, negative = inhibition [14] 5.45% [at 18.9 µM] | activity change, negative = inhibition [15] 1.4% [at 19 µM] | activation [16] 2.69% [at 19 µM] | activity change, negative = inhibition [17] -1.25% [at 18.9 µM]

Nc1nnc(-c2cccc(Cl)c2Cl)c(N)n1
inactive: Potency [1] | Potency [2] | Potency [3] | outcome [4] | Potency [5] | Potency [6] | Potency [7] | Potency [8] | Potency [9] | Potency [10] | Potency [18] | Potency [14] | Potency [16] | Potency [17]

N#CSCC(=O)O
inactive: Potency [1] | Potency [2] | Potency [3] | outcome [4] | Potency [5] | Potency [6] | Potency [7] | Potency [8] | Potency [9] | Potency [10] | Potency [19] | Potency [12] | Potency [13] | Potency [18] | Potency [14] | Potency [15] | Potency [16] | Potency [17]

NC(=O)COCCN1CCN(C(c2ccccc2)c2ccc(Cl)cc2)CC1 (configuration not stated)
inactive: Potency [1] | Potency [2] | Potency [3] | outcome [4] | Potency [5] | Potency [6] | Potency [7] | Potency [8] | Potency [11] | Potency [19] | Potency [12] | Potency [13] | Potency [14] | Potency [15] | Potency [17]

O=C1CCCC(=O)C1
inactive: Potency [1] | Potency [2] | Potency [3] | outcome [4] | Potency [5] | Potency [6] | Potency [7] | Potency [8] | Potency [9] | Potency [10] | Potency [19] | Potency [12] | Potency [13] | Potency [18] | Potency [14] | Potency [15] | Potency [16] | Potency [17]

Cc1cccc(C)c1OCC(C)N (configuration not stated)
inactive: Potency [1] | Potency [2] | Potency [3] | outcome [4] | Potency [5] | Potency [6] | Potency [7] | Potency [8] | Potency [9] | Potency [10] | Potency [18] | Potency [17]

CCCC(=O)C(CC)Sc1ccoc1C (configuration not stated)
inactive: Potency [1] | Potency [2] | Potency [3] | outcome [4] | Potency [5] | Potency [6] | Potency [7] | Potency [8] | Potency [10] | Potency [11] | Potency [19] | Potency [12] | Potency [13] | Potency [18] | Potency [14] | Potency [15] | Potency [16] | Potency [17]
